Data as given in ChEMBL document CHEMBL1157539, “Thousands of chemical starting points for antimalarial lead identification” (Nature, 2010).

Columns and labels:
Assay type in all cases: functional
[1] = system: Plasmodium falciparum; experiment: GSK_TCMDC: Inhibition of Plasmodium falciparum 3D7 in whole red blood cells, using parasite LDH activity as an index of growth. Test compounds present at 2uM
[2] = system: Plasmodium falciparum; experiment: GSK_TCMDC: Inhibition of Plasmodium falciparum Dd2 in whole red blood cells, using parasite LDH activity as an index of growth. Test compounds present at 2uM
[3] = system: HepG2; experiment: GSK_TCMDC: Percent inhibition of human HepG2 cell line. Test compounds present at 10uM.

Structure (SMILES) | Inhibition [1] [%] | Inhibition [2] [%] | Inhibition [3] [%]
COc1cc(Cc2cnc(N)nc2N)ccc1OCc1ccc(NC(C)=O)cc1 | 98 | 0 | 9
CNC(=O)NC1=NC(C)(C)N(OCCCOc2cc(Cl)c(Cl)cc2Cl)C(N)=N1 | 97 | 2 | 7
Cc1cnc(C(=O)Nc2cccc(-c3ccc(-c4nc5cc(F)ccc5[nH]4)cc3)c2)cn1 | 100 | 13 | 19
CN(C)Cc1ccc2nc(-c3cccc(Cc4cc(Cl)ccc4OCc4ccc(Cl)cc4F)n3)[nH]c2c1.Cl | 93 | 26 | 43
O=C(O)C(F)(F)F.O=S(=O)(NC1CCN(c2ccnc3cc(Cl)ccc23)C1)c1cccs1 (stereo not given) | 100 | 76 | 6
O=C(Nc1cccc(Cl)c1Cl)N[C@H]1CCN(CCCCCNC(=O)C2CC2c2ccc(Cl)c(Cl)c2)C1 (stereo not given in full) | 87 | 0 | 40
CN1CCC(Oc2ccc(CN3CC[C@H](NC(=O)c4cccc(C#N)c4)C3)c3ccccc23)C1.O=C(O)C(F)(F)F (stereo not given in full) | 97 | 30 | 10
O=C(C=Cc1ccc(Cl)c(Cl)c1)NCCCCCN1CCCC(CCCNC(=O)c2cccs2)C1 (stereo not given) | 89 | 0 | 24
Cc1cccc(CNc2nc(C)cc(NCCC(=O)NCc3cccc(F)c3)n2)c1.O=C(O)C(F)(F)F | 84 | 13 | 23
CCOc1ccc2c(=NN=Cc3cccc(Cl)c3)cc(C)[nH]c2c1 | 93 | 34 | 0
COc1ccc(-c2ccc(NC(=O)c3ccc(C#N)cc3)cc2)cc1CN1CCNCC1.O=C(O)C(F)(F)F | 96 | 42 | 23
O=C(N[C@H](Cc1ccc(Cl)cc1)C(=O)N1CCN(c2ccnc3cc(Cl)ccc23)CC1)[C@H]1Cc2ccccc2CN1.O=C(O)C(F)(F)F | 85 | 41 | 16
CCNc1cc(C(=O)N[C@@H](Cc2ccccc2)[C@H](O)CNC2CCCC2)cc(N2CCCC2=O)c1 | 98 | 98 | 8
CCNc1cc(C(=O)N[C@@H](Cc2ccccc2)[C@H](O)CNCCc2ccccc2)cc(N2CCCCS2(=O)=O)c1.Cl | 98 | 91 | 14
CCOC(=O)NC1=NC(=N)N(OCc2ccc(Cl)c(Cl)c2)C(C)(C)N1 | 96 | 90 | 66
Cl.O=c1nc(NCCCNCc2cc3c(Cl)cc(Cl)cc3[nH]2)[nH]c2ccsc12 | 96 | 11 | 62
CC(Cl)=CCc1c(C)nc2c(ccc3ccccc32)c1O | 96 | 96 | 24
COc1ccc2nccc([C@H](O)CN3CCC(NCc4cc(C)c5c(c4)OCCO5)CC3)c2n1.Cl | 96 | 35 | 12

Structure (SMILES) | Inhibition [1] [%] | Inhibition [2] [%] | Inhibition [3] [%]
O=C(c1ccc(Cl)cc1)C1CCCN(C2CCN(CCc3ccccc3)CC2)C1 (stereo not given) | 96 | 51 | 37
COc1ccc2nccc([C@@H](O)CN3CCC(NCc4[nH]c5ccccc5c4F)CC3)c2c1.O=C(O)C(=O)O | 100 | 61 | 19
Cc1ccc(CON2C(N)=NC(N)=NC2(C)C)c(Cl)c1.Cc1ccc(CON2C(N)=NC(N)=NC2(C)C)cc1Cl | 91 | 96 | 67
Cc1nc(-c2cccc(Nc3nccc(NCC(O)c4ccc(C(F)(F)F)cc4)n3)c2)cs1 (stereo not given) | 100 | 99 | 33
O=C(Cn1c(CCc2cccc(F)c2F)nc(=O)c2ccccc21)N(Cc1ccc(-c2ccc(C(F)(F)F)cc2)cc1)C1CCN(C2CCSCC2)CC1.O=C(O)C(O)C(O)C(=O)O | 99 | 93 | 97
OC(CNCCc1ccccc1)Cn1c2ccc(Cl)cc2c2cc(Cl)ccc21 (stereo not given) | 98 | 96 | 53
N#Cc1cccc(Nc2nccc(NCC(O)c3ccc(C(F)(F)F)cc3)n2)c1 (stereo not given) | 100 | 98 | 23
C[C@@H](CC1CCCCC1)NCc1cccc(NS(=O)(=O)c2ccc(O)c(-c3ccno3)c2)c1.Cl | 88 | 4 | 0
CC(C)c1ccc(NC(=O)c2ccc(C(=O)NC3CCN(CC4CCCCC4)CC3)cc2)cc1.O=C(O)C(F)(F)F | 98 | 5 | 34
C[C@H](N[C@H]1CCCc2c1[nH]c1ccc(Br)cc21)c1ccccc1.Cl | 96 | 95 | 58
OC(CNc1ccnc(Nc2ccccc2)n1)c1ccc(C(F)(F)F)cc1 (stereo not given) | 100 | 39 | 3
COc1cc2nc(NCCCOC(C)C)n3nc(-c4ccccc4)nc3c2cc1OC | 94 | 97 | 0
Cc1c(-c2cccc(NC(=O)C(C)(C)Oc3ccc(Cl)cc3)c2)nc2ncccn12 | 98 | 95 | 0
O=C(NCC1CCC(C(=O)NCCc2ccc(Cl)c(Cl)c2)CC1)c1ccc(O)c(-c2ccc(Cl)c(Cl)c2)c1 (stereo not given) | 94 | 12 | 0
CCn1c(-c2nonc2N)nc2cnc(Oc3cccc(NC(=O)c4ccc(OCCN5CCCCC5)cc4)c3)cc21 | 98 | 7 | 16
Cc1cc(C(=O)OCC(N)=O)c(C)n1-c1ccc(F)cc1 | 97 | 96 | 0
CCOc1ccc2c(=NN=Cc3cccc(F)c3)cc(C)[nH]c2c1 | 100 | 100 | 0
